In PubChem BioAssay (EPA / NIEHS):
Results filed as inconclusive are left out. Calls of active or inactive are those of the source. How the source made its calls, unless noted: active means hit-call score of the fitted dose curve at least 0.9, where 1 is the maximum; inactive means score below 0.9.

What was measured:
[1] = CEETOX_H295R_ANDR_noMTC: CeeTox H295R High-throughput Steroidogenesis Assay for Androstenedione (ANDR), maximum tolerated concentration (MTC) filtered results only (AID 2283915); details: actives raise or lower the signal
Method in brief: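 H295R cells, passage 10 or below, prestimulated 48 h with 10 uM forskolin, then exposed 48 h to chemical in 0.1% DMSO. Medium androstenedione extracted with MTBE, quantified by HPLC-MS/MS; concentrations not MTC-filtered; bidirectional fit versus DMSO.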

[2] = CEETOX_H295R_TESTO_noMTC: CeeTox H295R High-throughput Steroidogenesis Assay for Testosterone (TESTO), maximum tolerated concentration (MTC) filtered results only (AID 2283924); details: actives raise or lower the signal
Method in brief: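 H295R cells prestimulated 48 h with 10 uM forskolin, then exposed 48 h to chemicals in 0.1% DMSO final. Testosterone in medium quantified by MTBE extraction and HPLC-MS/MS; bidirectional fit versus DMSO, concentrations […] filtered by MTT-based maximum tolerated concentration.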

[3] = CEETOX_H295R_CORTISOL_noMTC: CeeTox H295R High-throughput Steroidogenesis Assay for Cortisol, maximum tolerated concentration (MTC) filtered results only (AID 2283916); details: actives raise or lower the signal
Method in brief: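 H295R adrenal cells were pre-stimulated 48 h with 10 uM forskolin, then exposed 48 h to test chemical in 0.1% DMSO. Medium cortisol was measured by MTBE extraction and HPLC-MS/MS; bidirectional fit versus DMSO, concentrations not MTC-filtered.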

[4] = CEETOX_H295R_CORTIC_noMTC: CeeTox H295R High-throughput Steroidogenesis Assay for Corticosterone (CORTIC), maximum tolerated concentration (MTC) filtered results only (AID 2283917); details: actives raise or lower the signal
Method in brief: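 H295R, 10 uM forskolin prestim 48 h → test chem (0.1% DMSO final) 48 h → media MTBE extraction → HPLC-MS/MS corticosterone. Bidirectional fit vs DMSO baseline; no MTT-based MTC filtering.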

[5] = CEETOX_H295R_DOC_noMTC: CeeTox H295R High-throughput Steroidogenesis Assay for DOC, maximum tolerated concentration (MTC) filtered results only (AID 2283918); details: actives raise or lower the signal
Method in brief: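 H295R cells prestimulated 48 h with 10 uM forskolin, then exposed 48 h to test chemical (0.1% DMSO final). Medium 11-deoxycorticosterone extracted with MTBE, quantified by HPLC-MS/MS; bidirectional fit versus DMSO, concentrations not MTC-filtered.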

PGR (gene 5241) = PGR (gene 5241) (UniProt P06401); experiment: TOX21_PR_BLA_Followup_Antagonist_ratio: Tox21 HEK293 Progesterone Receptor (PR) Antagonism Beta-lactamase Follow-Up Assay, Ratio (AID 2283934; active means hit-call score of the fitted dose curve at least 0.9, where 1 is the maximum)
Method in brief: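 HEK293T PR-UAS-bla, 2% CS-FBS; 6 hr plating, then cpd + R5020 (1 nM final), 16 hr 37C/5% CO2. B/G FRET substrate 2 h RT. Ratio ch2/ch1 vs DMSO; CellTiter-Glo viability multiplexed, autofluorescence checked.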

[6] = TOX21_PR_BLA_Followup_Agonist_viability: Viability Assessment in the Tox21 HEK293 Progesterone Receptor (PR) Agonism Beta-lactamase Follow-Up Assay (AID 2283935; active means hit-call score of the fitted dose curve at least 0.9, where 1 is the maximum;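 further: cells exposed to compound for 16 hr at 37 °C; signal loss means lower viability so actives are cytotoxic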)
Method in brief: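 HEK293T PR-UAS-bla, 3,000 cells/well, 2% CS-FBS; 6 hr pre-incubation; cpd in DMSO, 16 hr 37C; LiveBLAzer 2 hr RT, then CellTiter-Glo 30 min RT, luminescence. Decrease = lost viability.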

[7] = TOX21_PR_BLA_Followup_Antagonist_viability: Viability Assessment in the Tox21 HEK293 Progesterone Receptor (PR) Antagonism Beta-lactamase Follow-Up Assay (AID 2283936; active means hit-call score of the fitted dose curve at least 0.9, where 1 is the maximum;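 further: hits lower the luminescence signal meaning cytotoxicity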)
Method in brief: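 PR-UAS-bla HEK293T cells (3,000/well, 2% charcoal-stripped FBS) given compound plus R5020 agonist, 16 h at 37C. CellTiter-Glo added after bla read, 30 min at room temperature; luminescence loss indicates cytotoxicity.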

PGR (gene 5241), sequence (P06401 whole entry, looked up): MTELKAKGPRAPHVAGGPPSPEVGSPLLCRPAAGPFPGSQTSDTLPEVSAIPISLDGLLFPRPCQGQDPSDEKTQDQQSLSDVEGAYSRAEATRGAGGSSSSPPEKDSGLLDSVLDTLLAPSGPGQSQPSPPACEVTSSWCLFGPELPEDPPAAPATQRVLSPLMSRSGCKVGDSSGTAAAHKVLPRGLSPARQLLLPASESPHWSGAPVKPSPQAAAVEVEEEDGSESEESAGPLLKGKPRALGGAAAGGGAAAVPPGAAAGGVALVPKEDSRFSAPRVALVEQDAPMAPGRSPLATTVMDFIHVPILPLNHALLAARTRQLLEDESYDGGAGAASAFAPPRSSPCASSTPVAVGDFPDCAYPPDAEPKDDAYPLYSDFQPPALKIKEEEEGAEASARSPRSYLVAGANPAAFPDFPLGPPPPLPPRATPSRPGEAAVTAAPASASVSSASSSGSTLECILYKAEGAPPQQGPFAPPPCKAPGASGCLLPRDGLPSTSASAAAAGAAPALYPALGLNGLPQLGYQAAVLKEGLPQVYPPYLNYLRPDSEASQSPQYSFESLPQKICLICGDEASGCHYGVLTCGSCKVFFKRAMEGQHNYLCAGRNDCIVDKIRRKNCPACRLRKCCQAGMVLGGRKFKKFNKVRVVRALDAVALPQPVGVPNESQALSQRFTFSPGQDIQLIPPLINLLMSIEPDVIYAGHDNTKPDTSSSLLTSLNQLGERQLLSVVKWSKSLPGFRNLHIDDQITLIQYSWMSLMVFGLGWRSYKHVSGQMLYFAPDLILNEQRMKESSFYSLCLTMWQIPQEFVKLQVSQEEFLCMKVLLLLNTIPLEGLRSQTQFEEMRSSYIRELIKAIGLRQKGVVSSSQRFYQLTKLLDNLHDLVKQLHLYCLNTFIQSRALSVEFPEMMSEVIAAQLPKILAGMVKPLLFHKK

With `CCCCC(CC)COC(=O)c1ccc(C(=O)OCC(CC)CCCC)cc1` (stereo not drawn) the outcome [1] was “inactive” and the outcome [2] was “inactive”.
In the case of `CC(C)=CCC/C(C)=C\CO`, the outcome [1] is reported as “inactive”, the AC50 [3] is reported as 61.5 µM (active) and the AC50 [4] is reported as 57.7 µM (active). The outcome [5] was “inactive” and the outcome [2] was “inactive”.
With `CC(C)c1cccc(C(C)C)c1N1C(=O)c2ccc(O)cc2C1=O` the AC50 (PGR (gene 5241)) was 15.7 µM (active), the outcome [6] was “inactive” and the outcome [7] was “inactive”.
With `O=P(OC(CCl)CCl)(OC(CCl)CCl)OC(CCl)CCl` the AC50 (PGR (gene 5241)) was 18.2 µM (active), the outcome [6] was “inactive” and the outcome [7] was “inactive”.
